Holding throughout (experiment): NCI-60 one-dose screen, 48 h (100 = growth as untreated, 0 = no growth, -100 = all killed)
Common to all, as to conditions: 10 µM unless noted

The test system of assay [1] is NCI-H23 lung.
For assay [2], the system named is NCI-H226 lung.
Assay [3] concerns NCI-H322M lung.
For assay [4], the system named is HOP-62 NSCLC.
For assay [5], the system named is NCI-H460 lung.
The subject of assay [6] is NCI-H522 lung.
Assay [7] deals with A549/ATCC NSCLC.
The subject of assay [8] is 786-0 renal.
In assay [9] the test system is COLO 205 colon.
The subject of assay [10] is DU-145 prostate.

Compounds without any hit were thinned out: in the full panel of roughly 83,000, 20% have a hit.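 Note: values are percent growth. 100 is the growth of untreated cells, values between 100 and 0 indicate rising inhibition; between -100 and 0 indicates cell death.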 Values without a mark were called inactive. Activity calls are given as the source filed them. The calls were made as follows: active = growth percent below 10; inactive = the rest.

With `O=C1c2ccccc2C(=O)c2c1cccc2-n1nnc2ccccc21`, the growth in assay [1] was 106%; in assay [2], 103%; in assay [3], 118%; in assay [4], 101%; in assay [5] it was 111%; in assay [6], 86%. Also, the growth in assay [7] is 116%; in assay [8], 106%; in [9] it was 116%; in assay [10], 108%.

As to `C[N+]1(CCC[N+]2(C)C[C@@H]3[C@H](C2)[C@@H]2C=C[C@H]3C2)CCOCC1` (some centres undefined), the growth in [1] is 105%; in assay [2], 110%; in [3], 106%; in assay [4], 94.3%; in [5], 116%; in assay [6], 106%. For the same compound, the growth in assay [7] was 111%; in [8], 109%; in assay [9], 104%; in assay [10] it was 140%.

For the compound `CCC(=O)Nc1ccccc1C#C/C=C\C#Cc1ccccc1C(F)(F)F`, the growth is 57.3% in assay [1]; 52.5% in [2]; 37.4% in [3]; 54.5% in [4]; 10.2% in [5]; 68.2% in assay [6]. Moreover, the growth in assay [7] was 64.2%; in assay [8] it was 50.5%; in assay [9], 59.4%; in [10], 40%.

Take `O=C1NCN(CCO)CN1`: the growth is 98.6% in assay [1]; 105% in assay [2]; 94.2% in assay [3]; 85.1% in assay [4]; 105% in assay [5]; 103% in assay [6]. In addition, the growth in assay [7] was 101%; in assay [8] it was 90.4%; in [9], 120%; in assay [10] it was 117%.

With `O=C1N(C2CCCCC2)C(=O)N1C1CCCCC1`, the growth was 45.1% in assay [1]; 46% in [2]; 35.2% in [3]; 57.5% in assay [4]; 39% in assay [5]; 17.3% in assay [6]. In addition, the growth is 34.5% in assay [7], 53.5% in assay [8], 62% in assay [9] and 38.7% in assay [10].

With `CC(=O)Oc1ccc(C2OC(c3ccc4ccccc4c3OC(C)=O)=NN2C(C)=O)c(OC(C)=O)c1` (centres undefined), the growth in [1] is 28.8%; in assay [2], 15.7%; in [3] it was 24.4%; in assay [4], 14.7%; in assay [5], 6.03% (active); in assay [6] it was 4.49% (active). For the same compound, the growth in assay [7] was 6.76% (active); in assay [8] it was 5.71% (active); in assay [9], 15.9%; in assay [10], 22.7%.

On to `CC1CC(C)/C(=N/NC(N)=O)C(C(O)CC2CCC(=O)NC2=O)C1` (centres undefined), for which the growth is 36.1% in assay [1]; 42.3% in [2]; 14.4% in assay [3]; 49.3% in assay [4]; 31.7% in assay [5]; 18% in assay [6]. Moreover, the growth was 27.7% in assay [7], 25% in assay [8], 42.1% in [9] and 37.4% in assay [10].

Regarding `CC(=O)Oc1c(C)c(OC(C)=O)c2c(c1C(C)=O)OC1CC(=O)C(C(C)=O)=C(O)C21C` (centres undefined), the growth in [1] is 90.9%; in assay [2] it was 104%; in assay [3], 105%; in assay [4], 89.2%; in assay [5], 94.9%; in [6], 91.1%. For the same compound, the growth in assay [7] was 99%; in assay [8], 94.8%; in assay [9] it was 118%; in assay [10] it was 112%.

As to `COc1ccc(-c2cc(C(=O)Nc3nc4cc(C)c(C)cc4s3)nc3cc(-c4ccccc4)nn23)cc1OC`, the growth in [1] was 96%; in assay [2], 113%; in assay [3], 119%; in [4], 100%; in assay [5], 112%; in [6], 89%. Further, the figures for the growth in assay [7], in [8] and in [10] were 94.5%, 112% and 121%, respectively.

Take `O=C(c1ccccc1)c1ccccc1Cl`: the growth in [1] is 100%; in [2], 105%; in assay [3], 108%; in assay [4], 105%; in assay [5], 104%; in assay [6], 92.4%. Also, the growth is 98.9% in assay [7], 98.8% in assay [8] and 108% in assay [10].

Consider `NC(N)=NN=c1c(=O)c2ccccc2c1=O`, for which the growth in assay [1] was 58%; in [2], 94.6%; in [3], 102%; in assay [4], 32.3%; in assay [5] it was 0.312% (active); in assay [6], 80.8%. In addition, the growth is 95.1% in assay [7], 108% in [8] and -97.4% (active) in assay [10].

Regarding `O=C1OC(c2ccc(-c3ccccc3)cc2)=C/C1=C/c1cccs1`, the growth is 88.6% in assay [1]; 63.6% in assay [2]; 99.7% in assay [3]; 101% in assay [4]; 105% in assay [5]; 63% in [6]. The growth in assay [7] was 83.6%; in assay [8], 90.3%; in assay [10], 103%.

For `CC(C)c1ccc(C(=O)Nc2sc3c(CN(C)C)c(O)ccc3c2C(N)=O)cc1`, the growth is 49.1% in assay [1]; 86.9% in [2]; 65.5% in [3]; 64.4% in assay [4]; 72% in [5]; 43.7% in [6]. Further, the figures for the growth in assay [7], in [8] and in assay [10] were 33%, 49.6% and 51.9%, respectively.

Regarding `COC1=CC(c2ccc[nH]2)=N/C1=C\c1[nH]c(C)c(C(=O)CCC(=O)Oc2ccc3c(c2)CCC2C3CC[C@]3(C)C(=O)CC[C@@H]23)c1C` (some centres undefined), the growth in [1] is 73.5%; in assay [2] it was 87.6%; in [3], 81.4%; in assay [4], 80.2%; in assay [5], 48.3%; in [6], 57.3%. In addition, the growth was 49.9% in assay [7], 75.8% in assay [8] and 28.5% in assay [10].
